# Source: the supplement of paper PMC3334620
# Whole data set: some 33,000 sequences, median “E-score (-0.5 to 0.5)” near -0.011, cut for the highest 2% near 0.28. What follows is part of a selection rich in the highest values, with near analogues and random picks from the rest.
# Target: T1, Gcr1 (UniProt P07261)
# T1 sequence: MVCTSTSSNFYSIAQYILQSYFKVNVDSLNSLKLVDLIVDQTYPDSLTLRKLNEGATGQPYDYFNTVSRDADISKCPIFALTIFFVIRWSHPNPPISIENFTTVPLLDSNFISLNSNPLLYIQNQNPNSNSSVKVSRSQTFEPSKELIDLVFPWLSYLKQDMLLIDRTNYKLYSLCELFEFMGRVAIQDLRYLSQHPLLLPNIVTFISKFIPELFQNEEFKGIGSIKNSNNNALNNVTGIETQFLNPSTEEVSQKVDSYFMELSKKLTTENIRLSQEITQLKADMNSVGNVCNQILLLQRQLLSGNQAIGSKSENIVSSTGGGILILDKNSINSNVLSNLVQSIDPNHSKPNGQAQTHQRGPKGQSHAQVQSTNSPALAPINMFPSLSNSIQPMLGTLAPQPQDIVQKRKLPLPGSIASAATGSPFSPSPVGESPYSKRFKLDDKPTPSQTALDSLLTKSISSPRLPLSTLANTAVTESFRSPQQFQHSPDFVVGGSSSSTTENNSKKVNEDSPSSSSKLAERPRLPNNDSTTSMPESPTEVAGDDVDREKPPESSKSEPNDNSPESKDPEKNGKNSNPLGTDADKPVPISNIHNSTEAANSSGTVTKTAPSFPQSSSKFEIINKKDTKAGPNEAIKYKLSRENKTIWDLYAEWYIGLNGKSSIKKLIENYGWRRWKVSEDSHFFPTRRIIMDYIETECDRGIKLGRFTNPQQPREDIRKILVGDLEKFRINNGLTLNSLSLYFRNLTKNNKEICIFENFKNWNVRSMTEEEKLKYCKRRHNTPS
# Assay: PBM E-score (8-mer binding enrichment) (E-score (-0.5 to 0.5)); higher = stronger / more preferred TF binding
# Details: protein concentration: 100 nM; construct: GST-full length
# How it was run: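 Yeast transcription factors carrying a GST tag, as full-length proteins or DNA-binding domains, were produced by PURExpress in vitro transcription/translation. About 100-200 nM protein was applied to universal all-10-mer Agilent arrays, double-stranded by primer extension on fresh or once-stripped slides. Bound protein was detected with fluorescent anti-GST, and scans were normalised with masliner. The Universal PBM Analysis Suite gave each ungapped eight-base word, pooled with its reverse complement, an E-score, a modified Wilcoxon-Mann-Whitney statistic.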
row,Sequence,PBM E-score
1,GGAATTCC,0.426
2,ACTGCGTA,0.062
3,ACAAGCCA,-0.275
4,ACGGTCGA,-0.354
5,GATTCCAC,0.382
6,AACCAGTG,-0.195
7,ACCGGATA,0.00906
8,GCTTCTCA,0.299
9,TGACTCCA,0.0388
10,ACGGGGTA,0.129
11,CCGTCCAC,0.016
12,TGAACCAA,0.022
13,AGATTCAG,0.117
14,ATCAGATA,-0.111
15,AATAGGAT,0.187
16,CGAATCTA,0.122
17,AGGGTTCC,0.312
18,GGATTCCC,0.418
19,ACCCCTGA,0.0403
20,AGGCTCCC,0.24
21,GCAGCCGC,0.282
22,CTGTTCCC,-0.0872
23,CGTGGAAC,-0.113
24,GGGCACAC,-0.0584
25,GATGCGCA,0.134

row,Sequence,PBM E-score
1,ACCCGGCA,0.125
2,GTTTGGAA,0.202
3,ATTTTGGG,0.274
4,ACAGAGGT,0.0543
5,AATTCCAA,0.308
6,AGGATTCC,0.373
7,AGGTATCG,0.019
8,CTCCACTA,0.215
9,AAAGACTC,-0.195
10,CCCTGTAC,-0.0614
11,AGATACCA,0.246
12,ACCCACAC,-0.0404
13,GGGTGGAA,-0.113
14,AAGCAGGA,0.0293
15,GAAGCGTC,0.268
16,GAGTCCCA,0.313
17,AGTAACCG,0.184
18,CCACAAAA,0.282
19,TTCAGAAA,0.12
20,ATTCCTAA,0.284
21,TACTGGAA,0.446
22,GTGGGGTA,0.286
23,CAGTGCCA,-0.0969
24,GGAGCCAC,0.289
25,GTAATTTA,0.109

row,Sequence,PBM E-score
1,CAGAAGCG,0.223
2,CTGGCAGC,0.386
3,GAGGAAAC,-0.104
4,ACGGCTCA,-0.123
5,CGGAAGCA,0.0914
6,ACAAAGCT,0.0432
7,AGATGCCT,0.17
8,AAGATGCA,0.0396
9,CGCTGCCC,0.164
10,GCGCGCCC,0.0734
11,ACTGTAGA,-0.079
12,GGAACCAA,0.31
13,GGATGCCA,0.454
14,GAGAACCC,-0.162
15,CGTATAAC,0.269
16,CACTGGAC,0.0576
17,AAATAGGA,0.335
18,GCTGGTCA,-0.151
19,ACACTAGG,-0.176
20,AAAATTGC,-0.203
21,ACGCATCC,0.311
22,CAGAACCC,0.208
23,GAGATTCA,-0.0394
24,GATACCAA,0.154
25,CCCTTCCG,-0.286

row,Sequence,PBM E-score
1,CGGGTTAC,-0.0158
2,ACCCCGTA,-0.0035
3,CGGAAGCC,0.451
4,CAAGTGGA,0.181
5,TCAGCCAA,-0.102
6,TACCACTA,0.365
7,CCGGCAAC,0.318
8,AGGTAGTC,0.072
9,CCAGTTGA,-0.0652
10,AGCTTCTA,0.297
11,ACCAGCTC,-0.149
12,ACACCTTA,0.0539
13,CAGAGGAA,0.0251
14,CAATTAGC,-0.0933
15,ACGAAGAA,-0.0157
16,CCCGTCTC,-0.0723
17,ACAGCAGA,-0.0557
18,ACTAAATC,0.0396
19,AACTGGAC,0.198
20,CTAGCTTA,-0.172
21,CGCATCCC,0.319
22,ATGGGCTC,0.102
23,GTAGTGTA,-0.0351
24,AATAGACT,0.0888
25,AGCAGCAA,0.0994

row,Sequence,PBM E-score
1,GTCCGTAA,0.215
2,GGAAGCTA,0.457
3,CAATAGCG,0.025
4,CGGGCTGC,0.234
5,CTGTCTTC,0.00215
6,AAGGGAAC,0.0126
7,AAATGGGA,0.194
8,AATAGAGT,0.0735
9,TCCGGAAA,0.172
10,GGGTTGCA,-0.0951
11,ATGACATA,0.127
12,CTCTAAGA,-0.00019
13,CGCACCCC,0.0174
14,AAAGCAGC,-0.0508
15,ACAGCTTG,-0.199
16,CCAGCGTC,0.314
17,CCAAAGGC,-0.185
18,GGATGCCC,0.464
19,ATCGTCCA,0.0357
20,AGTATAAA,0.0707
21,CCTTCGTA,0.00994
22,GCAGGCGA,-0.0907
23,CGGGTGCC,0.377
24,CACTTCCG,0.0282
25,CACTGTAG,-0.115

row,Sequence,PBM E-score
1,AATGGAAC,0.154
2,CAGCAACG,0.0545
3,ATGGCGCC,0.343
4,CAGACGCC,0.329
5,CGTGGTGC,-0.0202
6,CGAACCCC,0.0243
7,CGATGCCG,0.145
8,CTTACCCC,-0.052
9,AGGCACCC,0.284
10,GGACTGGA,-0.0243
11,ATCCTGTA,0.28
12,CGCACCTA,0.0792
13,AGGCGCTC,-0.0859
14,AAGAAATT,0.0237
15,CGAGACAG,-0.0925
16,CGTAGACG,-0.0412
17,CTGGATAC,0.135
18,AGGAAGCG,0.354
19,GCAGAGAA,-0.0151
20,GCCAAGAA,0.124
21,GAGCGTGC,-0.1
22,AGGAACCC,0.414
23,ATACCGGG,0.208
24,ATAATGGA,0.196
25,CAGCTCGC,-0.117

row,Sequence,PBM E-score
1,CGGAGCCA,0.282
2,AATCGGGC,0.114
3,GGATACCA,0.33
4,AGGCCAGC,-0.196
5,CGATGCCC,0.0343
6,ACTGCCTA,0.0876
7,GTTACCCA,-0.141
8,CTAAAGAC,-0.0627
9,GCTTTGGA,0.0838
10,AGGGCTTC,0.339
11,GAAGCTCC,0.309
12,CGCTTTCC,-0.0681
13,ACCGGACT,-0.0693
14,CAAGTTCG,-0.0211
15,TGCTGCCA,-0.0494
16,ATTCCACG,0.0676
17,AACCATCG,-0.148
18,AGAGGATG,0.315
19,GAACCGGA,0.183
20,AGATTGTA,-0.193
21,CGCCATTC,0.0469
22,ACGCTGCG,0.086
23,TTGAAAAA,0.0707
24,GCTTGGAA,-0.114
25,ACGAGAGG,-0.238

row,Sequence,PBM E-score
1,AGATGCTC,0.0444
2,GAAGCTGC,0.406
3,CTATAGAC,-0.109
4,ACCCACTG,0.147
5,ACGGTAGA,0.138
6,CGGGATGC,0.332
7,CCGGCTGA,-0.138
8,CGGGATTA,-0.0698
9,AGTGGTGA,0.0333
10,ACCACTGA,0.0982
11,AGAATCCA,0.249
12,AAAAGGAC,0.0425
13,CCGGACGG,-0.116
14,AGACGCCA,0.283
15,ACGCGCCA,0.196
16,ATGGTTGC,0.274
17,AACCCAGG,0.056
18,ACGACGCC,0.217
19,ATTGCGGG,-0.0146
20,CATTTTAA,0.252
21,AATGGTGC,0.208
22,ATTTTTGG,0.186
23,TGGCGCCA,0.37
24,CTTTACTC,-0.104
25,AGAGGAAA,-0.0469

row,Sequence,PBM E-score
1,ACTTCTTA,0.104
2,AGATTCCA,0.426
3,AATCGCAA,0.0343
4,CGACGCAC,-0.0398
5,CCATCGTA,-0.145
6,CAGCTGGG,-0.0114
7,GAGTACCC,-0.0644
8,AGGCTCAA,-0.283
9,ACTGTATC,-0.275
10,AACTGATC,-0.114
11,GATGGCCA,-0.214
12,CGGTATCA,-0.0496
13,AGAAAACC,-0.0435
14,CGAGACGC,0.131
15,TCCTGTAA,0.354
16,CCAGATAA,0.0427
17,CAGGGACC,0.0209
18,CGATCCCC,0.111
19,AAAGCCCC,-0.121
20,AAGCACCA,0.0436
21,ATCTAGAT,0.0364
22,CCACTATA,0.276
23,ACTCTTCA,-0.15
24,TCGGTGAA,-0.0389
